Assay outcomes deposited in PubChem BioAssay by National Center for Advancing Translational Sciences (NCATS).
Gal4-VP16 FLuc = inhibits Gal4-VP16 luciferase reporter, ROR gamma counter-screen | Potency, µM (top dose mostly 53.6 µM), inactives show at the top dose activity, negative = inhibition, hits mostly inhibitors | Drosophila S2 Gal4-VP16 UAS-luciferase, luminescence, 20 h | hit rate 3.5% among 310,000 | AID 2546;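 also: Gal4-VP16 expression switched on by copper sulfate through the metallothionein promoter; potency is read from the fitted curve at half-maximal effect; nearly all actives have a fitted effect of over 50% in size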
TDP1 cell noCPT = qHTS for Inhibitors of human tyrosyl-DNA phosphodiesterase 1 (TDP1): qHTS in cells in absence of CPT. DT40 Tdp1-/- hTDP1 cells, no CPT, ATP luminescence, 48 h. hit rate 15% among 420,000. Potency, µM (doses to about 46.2 µM), for inactives: top-dose activity change, negative = growth inhibition, hits mostly inhibitors; also: potency is read from the fitted curve at half-maximal effect; nearly all actives have a fitted effect of over 55% in size
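Chicken DT40 Tdp1-/- cells stably complemented with human TDP1 were seeded at 400 cells/well with DMSO in place of 20 nM camptothecin. After compound pinning, cells grew at least 48 hr at 37 °C; viability read by CellTiter-Glo luminescence.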
TDP1 cell CPT = DT40-hTDP1 cell growth loss with CPT; chicken DT40 Tdp1-/-;hTDP1 cells + 20 nM CPT, ATP luminescence, 48 h; Potency, µM (highest dose often 46.2 µM), for inactives: top-dose activity change, negative = growth inhibition, hits mostly inhibitors; hit rate 12% among 420,000; AID 686979; also: potency is read from the fitted curve at half-maximal effect; nearly all actives have a fitted effect of over 55% in size
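Cell growth measured by CellTiter-Glo luminescence after a minimum 48 h, 37 C compound exposure with 20 nM CPT in Tdp1-knockout DT40 cells stably expressing hTDP1, seeded 400/well; qHTS titration format.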
LDHA block = LDHA (human) enzyme inhibition. P00338. purified LDHA, NADH/diaphorase-resazurin fluorescence; stronger effect = lower value. activity change, % (values are at about 110 or 230 µM). hit rate 0.15% among 480,000. AID 1347041; in the data active = activity change below about -30%; inconclusive = mostly about -25% to -30%;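 also: plate controls were DMSO wells for no effect and wells without enzyme for full effect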
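Human LDH5 at 2 nM final in Tris HCl pH 7.4 with 0.06 mM NADH and 0.2 mM pyruvate, reacted 5 minutes at room temperature. Remaining NADH coupled via diaphorase/resazurin; resorufin fluorescence read at 0 and 20 minutes, normalized to enzyme-free and DMSO wells.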
RORgamma inh = ROR gamma (mouse) transcription inhibition | P51450 | Drosophila S2 Gal4-RORgamma UAS-luciferase reporter, 20 h | Potency, µM (highest dose often 53.6 µM), for inactives: top-dose activity change, negative = inhibition, most hits filed as inhibitors | hit rate 5.4% among 310,000 | AID 2551; also: potency is read from the fitted curve at half-maximal effect; nearly all actives have a fitted effect of over 60% in size
Target sequence (P51450 whole entry, looked up, the tested form may be a part): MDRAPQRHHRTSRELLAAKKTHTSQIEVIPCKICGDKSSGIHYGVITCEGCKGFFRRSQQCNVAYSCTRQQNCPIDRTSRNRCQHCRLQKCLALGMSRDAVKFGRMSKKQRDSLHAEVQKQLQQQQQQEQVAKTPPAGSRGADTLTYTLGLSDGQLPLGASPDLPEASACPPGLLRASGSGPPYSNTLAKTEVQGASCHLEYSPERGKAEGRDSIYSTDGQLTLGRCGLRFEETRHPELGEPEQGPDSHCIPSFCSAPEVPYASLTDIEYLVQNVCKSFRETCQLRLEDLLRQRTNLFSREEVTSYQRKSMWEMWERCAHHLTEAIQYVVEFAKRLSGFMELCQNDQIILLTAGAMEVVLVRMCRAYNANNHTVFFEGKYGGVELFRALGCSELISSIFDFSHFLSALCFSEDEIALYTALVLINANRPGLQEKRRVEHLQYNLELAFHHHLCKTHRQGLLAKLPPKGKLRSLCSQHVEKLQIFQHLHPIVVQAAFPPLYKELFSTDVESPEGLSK
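Compounds are pin-transferred onto Drosophila Schneider cells expressing a copper-inducible Gal4–ROR gamma transactivation domain fusion. After 1 hr, copper sulfate is added to 700 uM final; luciferase is read 20 hr later.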
IL1B secr inh = inhibitors of inflammasome signaling (IL-1 beta secretion). activity change, % at 57.5 µM. hit rate 4.7% among 360,000. THP-1 LPS/ATP IL-1B secretion, AlphaLISA, 16 h; stronger effect = lower value; in the data active = activity change below about -50%; inconclusive = mostly about -30% to -49%
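THP-1 cells pretreated 1 hr with compounds (up to 57.5 uM final), then stimulated with LPS (250 ng/mL final) plus ATP (1.25 mM final); secreted IL-1B measured by AlphaLISA after 16 hr, decreased signal indicating inhibition.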
Starred values were filed as active, the others as inactive; [ ] = another dose, or the depositor's remark. This is a sample that favours compounds with a hit; in the whole collection about 18% have one here. Unless noted, calls follow the shape of the dose curve; as a rule, active = well fitted curve in the direction sought with a large enough effect; inconclusive = small, poorly fitted or top-dose-only effect, or another doubt; inactive = no such curve, though single readings can be large; an effect the other way counts as inactive or inconclusive. Unless noted, % is scaled to controls: 0 for no effect and ±100 for the full control effect.

How did CCOc1cc(CNn2cnnc2SCC(=O)NC(C)(C)C)ccc1OCC(=O)NC(C)(C)C do in these assays?
Gal4-VP16 FLuc: -15%; TDP1 cell noCPT: 18µM*; TDP1 cell CPT: -6%; LDHA block: -6; RORgamma inh: 8%; IL1B secr inh: 20

What do the screens show for `CN1CCN(c2nc3ccccn3c(=O)c2C=O)CC1`?
Gal4-VP16 FLuc: 6%; TDP1 cell noCPT: -4%; TDP1 cell CPT: 11%; LDHA block: -10; RORgamma inh: -26%; IL1B secr inh: 5

Results for Fc1cc(Br)ccc1CSc1nc2ncccc2o1 ?
LDHA block: 3

What do the screens show for `CCOC(=O)C1CCN(C(=O)CN2c3ccc(C(C)C)cc3-c3ccccc3S2(=O)=O)CC1`?
TDP1 cell noCPT: inconclusive; TDP1 cell CPT: 21µM*; LDHA block: 0

Results for CCc1ccc(NC(=O)CN2C(=O)C(c3ccc(C)cc3)=NC23CCCCC3)cc1 ?
TDP1 cell noCPT: inconclusive; TDP1 cell CPT: inconclusive; LDHA block: -11

Results for COc1ccc(NC(=O)CN(C)C(=O)/C=C/c2cn(-c3ccccc3)nc2-c2cccs2)cc1 ?
TDP1 cell noCPT: 18µM*; TDP1 cell CPT: inconclusive; LDHA block: 0; IL1B secr inh: 3

How did CC(C)NC(=S)NN=C1c2ccccc2-c2ccccc21 do in these assays?
Gal4-VP16 FLuc: inconclusive; TDP1 cell noCPT: 7.3µM*; TDP1 cell CPT: 23µM*; LDHA block: -4; RORgamma inh: 7.9µM*; IL1B secr inh: 1

How did O=c1cc(O)n(-c2ccccc2F)c(=S)[nH]1 do in these assays?
Gal4-VP16 FLuc: 1%; TDP1 cell noCPT: 1%; TDP1 cell CPT: -14%; LDHA block: -8; RORgamma inh: 2%; IL1B secr inh: -2

Results for O=C(CCNC(=O)C1CCN(S(=O)(=O)c2ccccc2)CC1)NCCc1ccc(Cl)cc1 ?
Gal4-VP16 FLuc: -6%; TDP1 cell noCPT: -8%; TDP1 cell CPT: -14%; LDHA block: -2; RORgamma inh: 23%; IL1B secr inh: -9

How did CC1Cc2ccccc2N1C(=O)CNc1cccc(S(=O)(=O)N2CCCC2)c1 (stereo not given) do in these assays?
Gal4-VP16 FLuc: 6%; TDP1 cell noCPT: 21µM*; TDP1 cell CPT: 15µM*; LDHA block: -11; RORgamma inh: 3%; IL1B secr inh: 0

Results for COc1ccc(OCC(O)CN2CCCC2)cc1 (stereo not given) ?
Gal4-VP16 FLuc: 0%; TDP1 cell noCPT: 1%; TDP1 cell CPT: -3%; LDHA block: -6; RORgamma inh: 26%; IL1B secr inh: 2

What do the screens show for `Cc1cc(C)n2nc(N)c(N=Nc3ccccc3)c2n1`?
Gal4-VP16 FLuc: -6%; TDP1 cell CPT: inconclusive; LDHA block: -7; RORgamma inh: -35%; IL1B secr inh: -12

How did CN1CCN(C2=Cc3ccccc3Sc3cc(F)c(Cl)cc32)CC1 do in these assays?
Gal4-VP16 FLuc: inconclusive; TDP1 cell noCPT: 29µM*; TDP1 cell CPT: inconclusive; LDHA block: 11; RORgamma inh: inconclusive; IL1B secr inh: -62*

Results for COc1ccc(/C=N/NC(=O)c2cc(C(C)(C)C)[nH]n2)cc1COc1ccc(F)cc1F ?
Gal4-VP16 FLuc: 1%; TDP1 cell noCPT: 23µM*; TDP1 cell CPT: inconclusive; LDHA block: -10; RORgamma inh: 17%; IL1B secr inh: -77*

Results for C[C@@H]1CCCCO[C@H](CN(C)C(=O)NC2CCCCC2)[C@@H](C)CN([C@H](C)CO)C(=O)c2cc(NC(=O)c3ccccc3)ccc2O1 ?
TDP1 cell noCPT: 21µM*; TDP1 cell CPT: inconclusive; LDHA block: 2; IL1B secr inh: inconclusive

Results for COC(=O)c1ccc2c(=O)n(CCCCCC(=O)N3CCN(c4ccccc4)CC3)c(=O)[nH]c2c1 ?
Gal4-VP16 FLuc: -30%; TDP1 cell noCPT: 10µM*; TDP1 cell CPT: 18µM*; LDHA block: -4; RORgamma inh: -3%; IL1B secr inh: -18

How did CCCCNC(=O)C1(C)CCCCN1CC(=O)c1ccc(OC)cc1 (stereo not given) do in these assays?
TDP1 cell noCPT: 26µM*; TDP1 cell CPT: 16µM*; LDHA block: 0; IL1B secr inh: -10

Results for Cc1ccccc1NC(=O)c1ncoc1-c1cccs1 ?
LDHA block: 4

How did Cc1ccccc1CC(=O)Nc1cc(S(=O)(=O)N2CCCCC2)ccc1N1CCN(C)CC1 do in these assays?
LDHA block: 7

How did C=C(C)CNC(=S)N/N=C1\CCCCc2ccccc21 do in these assays?
Gal4-VP16 FLuc: 1.8µM*; TDP1 cell noCPT: inconclusive; TDP1 cell CPT: inconclusive; LDHA block: -3; RORgamma inh: 1.4µM*; IL1B secr inh: 26

What do the screens show for `CCN(CC)c1ccc(-c2nnc(SCC(=O)Nc3ccccc3C#N)n2-c2ccccc2)cc1`?
Gal4-VP16 FLuc: -25%; TDP1 cell noCPT: 18µM*; TDP1 cell CPT: 18µM*; LDHA block: -1; RORgamma inh: 18µM*; IL1B secr inh: -4

How did O=C(O)CSc1nnc(-c2cccs2)n1-c1ccc(Cl)cc1 do in these assays?
Gal4-VP16 FLuc: 0%; TDP1 cell noCPT: 29µM*; TDP1 cell CPT: inconclusive; LDHA block: -2; RORgamma inh: -17%; IL1B secr inh: -7

How did O=C1CCCC2=C1C(c1ccsc1)CC(=O)N2c1ccccc1C(F)(F)F (stereo not given) do in these assays?
LDHA block: -2

Results for O=C(NCC(=O)N1CCN(CC(=O)N2CCOCC2)CC1)c1ccc(N2CCCC2=O)cc1 ?
LDHA block: 2

How did Cc1cc(C(=O)OCC(=O)NC(C)c2ccccc2)c2ccccc2n1 (stereo not given) do in these assays?
LDHA block: -7

What do the screens show for `OC[C@@H]1CN(Cc2ccc(-c3ccccc3)cc2)C[C@H](n2cnc3c(Nc4ccccc4)ncnc32)O1`?
TDP1 cell noCPT: inconclusive; TDP1 cell CPT: 4.1µM*; LDHA block: -5; IL1B secr inh: inconclusive

What do the screens show for `O=C(CCCCCNc1nc(=S)[nH]c2ccccc12)N1CCN(c2ccccn2)CC1`?
Gal4-VP16 FLuc: inconclusive; RORgamma inh: 10µM*

How did CCn1nc(C(=O)Nc2cccc3ncccc23)c2ccccc2c1=O do in these assays?
LDHA block: 19

Results for Cc1ccc(C)c(-n2nnnc2SCC(=O)NCCC2=CCCCC2)c1 ?
Gal4-VP16 FLuc: 2%[0.365 µM]; TDP1 cell noCPT: inconclusive; TDP1 cell CPT: -9%; LDHA block: -1; RORgamma inh: -8%; IL1B secr inh: 7
